PubChem BioAssay (NCI)
About 83,000 compounds went through this panel and 20% of them were active in at least one assay; those are over-represented in the sample as a whole.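 Cell lines were cultured in 96-well plates, exposed to a single compound concentration, and assessed for percent growth 48 hours later.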 Calls of active or inactive are those of the source. Rule for the calls: active = growth percent below 10; inactive = the rest.

Tests used:
Experiment in all cases: NCI-60 one-dose screen, 48 h (100 = growth as untreated, 0 = no growth, -100 = all killed)
Conditions in all cases: 10 µM unless noted
SR leukemia = system: SR leukemia
RPMI-8226 leukemia = system: RPMI-8226 leukemia
OVCAR-8 ovarian = system: OVCAR-8 ovarian
OVCAR-5 ovarian = system: OVCAR-5 ovarian
OVCAR-4 ovarian = system: OVCAR-4 ovarian
SK-OV-3 ovarian = system: SK-OV-3 ovarian
IGROV1 ovarian = system: IGROV1 ovarian
OVCAR-3 ovarian = system: OVCAR-3 ovarian
HS 578T breast = system: HS 578T breast
NCI/ADR-RES ovarian = system: NCI/ADR-RES ovarian
T-47D breast = system: T-47D breast
BT-549 breast = system: BT-549 breast
MDA-MB-435 melanoma = system: MDA-MB-435 melanoma
SW-620 colon = system: SW-620 colon
MCF7 breast = system: MCF7 breast
HCT-116 colon = system: HCT-116 colon
HCC-2998 colon = system: HCC-2998 colon
KM12 colon = system: KM12 colon
MDA-MB-468 breast = system: MDA-MB-468 breast

Measured: growth

O=C(N=Nc1c(O)[nH]c2ccc(Cl)cc12)c1ccc2nc(-c3ccccc3)[nH]c2c1
inactive: SR leukemia 15.3% | RPMI-8226 leukemia 70.1% | OVCAR-8 ovarian 20.8% | OVCAR-5 ovarian 106% | OVCAR-4 ovarian 38.2% | SK-OV-3 ovarian 91% | IGROV1 ovarian 75.4% | OVCAR-3 ovarian 109% | HS 578T breast 52.3% | NCI/ADR-RES ovarian 90% | T-47D breast 30.1% | BT-549 breast 109% | MDA-MB-435 melanoma 79.7% | SW-620 colon 17.8% | HCT-116 colon 59.4% | HCC-2998 colon 10.3% | KM12 colon 91.2%
active: MCF7 breast 4.1% | MDA-MB-468 breast -31.3%

O=c1cc(-c2ccccc2)oc2cc(OCCCC[P+](c3ccccc3)(c3ccccc3)c3ccccc3)cc(O)c12
active: SR leukemia -39.8% | RPMI-8226 leukemia -66.7% | OVCAR-8 ovarian -61.1% | OVCAR-5 ovarian -97.7% | OVCAR-4 ovarian -69.1% | SK-OV-3 ovarian -83.4% | IGROV1 ovarian -75.7% | OVCAR-3 ovarian -94% | HS 578T breast -35.2% | NCI/ADR-RES ovarian -68.3% | T-47D breast -62.5% | BT-549 breast -83% | MDA-MB-435 melanoma -67.5% | SW-620 colon -81.7% | MCF7 breast -79.1% | HCT-116 colon -58.1% | HCC-2998 colon -93.1% | KM12 colon -85.2% | MDA-MB-468 breast -84.9%

Cc1cc2c(cc1Cl)C(=O)/C(=C/c1ccccc1)O2
active: OVCAR-8 ovarian -24.7% | OVCAR-4 ovarian 9.29% | IGROV1 ovarian -48.2% | NCI/ADR-RES ovarian -19.8% | T-47D breast -22.8% | BT-549 breast -3.52% | MDA-MB-468 breast 0.644%
inactive: SR leukemia 10.1% | RPMI-8226 leukemia 26% | OVCAR-5 ovarian 75% | SK-OV-3 ovarian 71.4% | OVCAR-3 ovarian 26.8% | HS 578T breast 21% | MDA-MB-435 melanoma 19.7% | SW-620 colon 33.9% | MCF7 breast 17.5% | HCT-116 colon 18.1% | HCC-2998 colon 63.6% | KM12 colon 17.8%

O=C(COc1ccc(NC(=O)Nc2ccc(Cl)c(Cl)c2)cc1)N=Nc1c(O)[nH]c2ccc(Br)cc12
active: SR leukemia 3.18% | RPMI-8226 leukemia 3.61% | OVCAR-8 ovarian -59.9% | OVCAR-5 ovarian -44.5% | OVCAR-4 ovarian -27% | SK-OV-3 ovarian -43.3% | IGROV1 ovarian -51% | OVCAR-3 ovarian -76.4% | HS 578T breast -5.94% | T-47D breast -26.4% | BT-549 breast -71.5% | MDA-MB-435 melanoma -51.3% | SW-620 colon -21.2% | MCF7 breast -1.82% | HCT-116 colon -60.6% | HCC-2998 colon -67.3% | KM12 colon -87.2% | MDA-MB-468 breast -75%
inactive: NCI/ADR-RES ovarian 82.4%

COc1cc(C2CC(c3cc(OC)c(OC)c(OC)c3)=Nc3c(N)nc(N)nc3N2)ccc1Oc1nc(NCCO)nc(N2CCOCC2)n1 (stereo not given)
inactive: SR leukemia 93.1% | RPMI-8226 leukemia 95.5% | OVCAR-8 ovarian 99.9% | OVCAR-5 ovarian 106% | OVCAR-4 ovarian 107% | SK-OV-3 ovarian 104% | IGROV1 ovarian 104% | OVCAR-3 ovarian 107% | HS 578T breast 95% | NCI/ADR-RES ovarian 97.6% | T-47D breast 90.3% | BT-549 breast 116% | MDA-MB-435 melanoma 100% | SW-620 colon 103% | MCF7 breast 87.4% | HCT-116 colon 100% | HCC-2998 colon 115% | KM12 colon 99.9% | MDA-MB-468 breast 81.2%

COc1ccc(-c2nc3ccc(C(=O)NN4C(=O)c5ccc([N+](=O)[O-])cc5C4=O)cc3[nH]2)cc1
inactive: SR leukemia 89.1% | RPMI-8226 leukemia 80.9% | OVCAR-8 ovarian 97.5% | OVCAR-5 ovarian 88.6% | OVCAR-4 ovarian 101% | SK-OV-3 ovarian 94.8% | IGROV1 ovarian 101% | OVCAR-3 ovarian 115% | HS 578T breast 104% | NCI/ADR-RES ovarian 102% | T-47D breast 97% | BT-549 breast 105% | MDA-MB-435 melanoma 98.3% | SW-620 colon 101% | MCF7 breast 83% | HCT-116 colon 102% | HCC-2998 colon 108% | KM12 colon 101% | MDA-MB-468 breast 89.7%

O=C1NC(=O)c2c1c1c3cc(Br)ccc3[nH]c1c1oc3ccc(F)cc3c21
inactive: RPMI-8226 leukemia 14.8% | OVCAR-5 ovarian 51.7% | NCI/ADR-RES ovarian 10% | BT-549 breast 15.1% | MDA-MB-435 melanoma 33.7% | KM12 colon 15.1%
active: SR leukemia 4.79% | OVCAR-8 ovarian -44.7% | OVCAR-4 ovarian -88% | SK-OV-3 ovarian -5.1% | IGROV1 ovarian -46.9% | OVCAR-3 ovarian -33.3% | HS 578T breast -34.9% | T-47D breast -20.1% | SW-620 colon 3.59% | MCF7 breast -47.5% | HCT-116 colon 0.579% | HCC-2998 colon -9.47% | MDA-MB-468 breast -51.8%

CN(C)c1nc(NCCNS(=O)(=O)c2ccc(C3=Nc4c(N)nc(N)nc4NC(c4ccc(C(F)(F)F)cc4)C3)cc2)nc(Nc2ccc(F)cc2)n1 (stereo not given)
active: SR leukemia -23.2% | RPMI-8226 leukemia -13.1% | T-47D breast 9.22% | MDA-MB-435 melanoma 9.17% | MCF7 breast -28.2% | HCT-116 colon 2.12% | HCC-2998 colon -32.1% | KM12 colon -4.83% | MDA-MB-468 breast -46.2%
inactive: OVCAR-8 ovarian 32.8% | OVCAR-5 ovarian 29.5% | OVCAR-4 ovarian 31.3% | SK-OV-3 ovarian 49.8% | IGROV1 ovarian 35.8% | OVCAR-3 ovarian 23% | HS 578T breast 27.1% | NCI/ADR-RES ovarian 92.9% | BT-549 breast 19.3% | SW-620 colon 11.7%

C=C1CCC2C3(C)COC(c4cccs4)OC3CCC2(C)C1CC(Sc1ccccc1)C1=CCOC1=O (stereo not given)
inactive: SR leukemia 46.1% | RPMI-8226 leukemia 16.1% | OVCAR-8 ovarian 66% | OVCAR-5 ovarian 102% | OVCAR-4 ovarian 83.6% | SK-OV-3 ovarian 131% | IGROV1 ovarian 95.5% | OVCAR-3 ovarian 86.1% | HS 578T breast 112% | T-47D breast 82.3% | BT-549 breast 25.8% | MDA-MB-435 melanoma 87.2% | SW-620 colon 80% | MCF7 breast 38.2% | HCT-116 colon 32.4% | HCC-2998 colon 81.5% | KM12 colon 89.2% | MDA-MB-468 breast 90.5%
active: NCI/ADR-RES ovarian 2.64%

COc1ccc(N2N=C(c3ccc4c(c3)OCO4)CC2c2cccc(NC(=O)CCNS(=O)(=O)c3ccc(Cl)cc3)c2)cc1 (stereo not given)
active: SR leukemia 3.71% | MCF7 breast 8.85% | HCC-2998 colon 8.63%
inactive: RPMI-8226 leukemia 23.2% | OVCAR-8 ovarian 49.1% | OVCAR-5 ovarian 68.4% | OVCAR-4 ovarian 51.6% | SK-OV-3 ovarian 46.1% | IGROV1 ovarian 61.1% | OVCAR-3 ovarian 61.8% | HS 578T breast 13.4% | NCI/ADR-RES ovarian 71.3% | T-47D breast 28.9% | BT-549 breast 34.5% | MDA-MB-435 melanoma 41.1% | SW-620 colon 55.8% | HCT-116 colon 26.9% | KM12 colon 21.2% | MDA-MB-468 breast 10.1%

Cn1cc(NC(=O)c2cc(NC(=O)c3ccc(/C=C/c4ccccc4)cc3)cn2C)cc1C(=O)NCCCN1CCOCC1
active: SR leukemia -22.3% | RPMI-8226 leukemia -47.7% | MDA-MB-435 melanoma -73.1% | SW-620 colon -34% | MCF7 breast -84.8% | HCT-116 colon -90.1% | HCC-2998 colon -80.1% | KM12 colon -45.8% | MDA-MB-468 breast -61.3%
inactive: OVCAR-8 ovarian 15.4% | OVCAR-5 ovarian 93.9% | OVCAR-4 ovarian 63% | SK-OV-3 ovarian 98.4% | IGROV1 ovarian 58.3% | OVCAR-3 ovarian 24.5% | HS 578T breast 64.6% | NCI/ADR-RES ovarian 90.2% | T-47D breast 46.4% | BT-549 breast 71.7%

COc1ccc(NC(=O)[C@H](CO)NC(=O)OC(C)(C)C)cc1C(=O)Nc1cccc(C2CC(=O)c3c(cc(OC)c(OC)c3OC)O2)c1 (stereo not given in full)
inactive: SR leukemia 25.3% | RPMI-8226 leukemia 23% | OVCAR-8 ovarian 26.3% | OVCAR-5 ovarian 113% | OVCAR-4 ovarian 57.7% | SK-OV-3 ovarian 87.8% | IGROV1 ovarian 43.1% | OVCAR-3 ovarian 47.7% | HS 578T breast 53.6% | NCI/ADR-RES ovarian 71.6% | T-47D breast 25.8% | BT-549 breast 12.7% | MDA-MB-435 melanoma 41.1% | SW-620 colon 73.9% | MCF7 breast 30% | HCT-116 colon 32.3% | HCC-2998 colon 83% | KM12 colon 43.8% | MDA-MB-468 breast 36.2%

O=c1[nH]c2ccccc2cc1CSc1nccc(-c2ccc3ccccc3c2)n1
active: MDA-MB-468 breast -17.2%
inactive: SR leukemia 20.6% | RPMI-8226 leukemia 52.1% | OVCAR-8 ovarian 79.6% | OVCAR-5 ovarian 93.7% | OVCAR-4 ovarian 80.3% | SK-OV-3 ovarian 84.3% | IGROV1 ovarian 89.9% | OVCAR-3 ovarian 102% | HS 578T breast 71% | NCI/ADR-RES ovarian 41.7% | T-47D breast 41.8% | BT-549 breast 44.8% | MDA-MB-435 melanoma 17.3% | SW-620 colon 51.2% | MCF7 breast 47% | HCT-116 colon 41.7% | HCC-2998 colon 83.5% | KM12 colon 69.6%

Cc1ccc(-c2nc(C#N)c(S(=O)(=O)N3CCN(S(=O)(=O)c4ccc(Cl)cc4)CC3)o2)cc1
inactive: SR leukemia 47.3% | RPMI-8226 leukemia 97% | OVCAR-8 ovarian 82.2% | OVCAR-5 ovarian 105% | OVCAR-4 ovarian 86.8% | SK-OV-3 ovarian 87.2% | IGROV1 ovarian 95.8% | OVCAR-3 ovarian 114% | HS 578T breast 65.2% | NCI/ADR-RES ovarian 91% | T-47D breast 92.1% | BT-549 breast 99.8% | MDA-MB-435 melanoma 94.8% | SW-620 colon 109% | MCF7 breast 75.8% | HCT-116 colon 84.9% | HCC-2998 colon 106% | KM12 colon 109% | MDA-MB-468 breast 61.9%

COC(=O)/C=C/c1cccc2c1C(=O)NC(C)(c1cc3cc4ccccc4cc3oc1=O)N2 (stereo not given)
inactive: SR leukemia 28% | RPMI-8226 leukemia 40.2% | OVCAR-8 ovarian 54.3% | OVCAR-5 ovarian 63.3% | SK-OV-3 ovarian 95.6% | IGROV1 ovarian 65.2% | OVCAR-3 ovarian 32% | HS 578T breast 29.5% | NCI/ADR-RES ovarian 35.2% | T-47D breast 71.8% | BT-549 breast 45.2% | MDA-MB-435 melanoma 76.1% | SW-620 colon 54.3% | MCF7 breast 47.2% | HCT-116 colon 44.5% | HCC-2998 colon 68.5% | KM12 colon 53.7% | MDA-MB-468 breast 41%
active: OVCAR-4 ovarian 5.78%
